Values joined by “and” are separate entries in the source; they are usually repeats but may differ in a detail not shown here. Equal entries are not always repeated.

Consider 36 molecules from ChEMBL document CHEMBL3433997, “St. Jude Leishmania screening dataset” (2016).

What all share (assay type): functional
Experiment [1] addresses Solute carrier family 2, facilitated glucose transporter member 1 (Homo sapiens) (UniProt P11166). The experiment is described as follows: ST_JUDE_LEISH: Cytotoxicity at 2uM final concentration against transgenic Leishmania Mexicana promastigotes LmGLUT1 that are glucose transport deficient and complemented with the human glucose transporter GLUT1. Activity is measured by DNA content using SYBR green in vitro.

In experiment [2] the target is Hexose transporter 1 (Plasmodium falciparum) (UniProt O97467). The experiment can be described thus: ST_JUDE_LEISH: Cytotoxicity at 2uM final concentration against transgenic Leishmania Mexicana promastigotes LmPfHT that are glucose transport deficient and complemented with the Plasmodium falciparum hexose transporter. Activity is measured by DNA content using SYBR green in vitro.

For experiment [3], the target named is Glucose transporter (Leishmania mexicana) (UniProt O61059). The experiment can be described thus: ST_JUDE_LEISH: Cytotoxicity at 2uM final concentration against transgenic Leishmania Mexicana promastigotes LmGT2 that are glucose transport deficient and complemented with the L. Mexicana glucose transporter 2. Activity is measured by DNA content using SYBR green in vitro.

Chain of Solute carrier family 2, facilitated glucose transporter member 1 (Homo sapiens) (P11166 whole entry): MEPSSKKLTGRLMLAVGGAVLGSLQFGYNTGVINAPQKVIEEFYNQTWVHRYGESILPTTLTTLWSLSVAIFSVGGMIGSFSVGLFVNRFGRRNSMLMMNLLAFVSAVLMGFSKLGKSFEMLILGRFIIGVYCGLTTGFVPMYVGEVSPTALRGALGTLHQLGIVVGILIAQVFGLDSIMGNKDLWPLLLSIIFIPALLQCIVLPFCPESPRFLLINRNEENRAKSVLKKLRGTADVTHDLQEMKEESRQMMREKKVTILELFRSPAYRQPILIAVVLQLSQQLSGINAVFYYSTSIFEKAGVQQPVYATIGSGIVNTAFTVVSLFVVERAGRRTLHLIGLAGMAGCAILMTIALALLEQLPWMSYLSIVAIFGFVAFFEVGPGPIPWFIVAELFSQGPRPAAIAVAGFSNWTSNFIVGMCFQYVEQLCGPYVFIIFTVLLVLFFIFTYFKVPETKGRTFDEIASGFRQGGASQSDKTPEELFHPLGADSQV

`Oc1ccc(CCCNc2nc(NCc3cccc4ccccc34)nc(N3CCNCC3)n2)cc1`: the inhibition in experiment [1] is -1.06%; in experiment [2] it was 0.53%; in experiment [3], 0.63%.

For the molecule `OCC1CCN(Cc2ccc(-c3ccc(-c4nc5cc(F)ccc5[nH]4)s3)cc2)CC1`, the inhibition was determined as 4.75% in experiment [1], 3.26% in experiment [2] and 4.89% in experiment [3].

For the molecule `CCOC(=O)C(C#N)NC(=O)C=Cc1ccccc1` (stereo not drawn), the inhibition in experiment [1] was found to be 7.73%; in experiment [2], 6.93%; in experiment [3], 5.14%.

On to `CSc1ccc(CN2CCC(CNC(=O)c3cc(-c4ccccc4F)cs3)C2)cc1` (stereo not drawn), for which the inhibition in experiment [1] was 0.69%; in experiment [2], -0.86%; in experiment [3], -3.72%.

In the case of `Cc1cccc2nc(-c3cccc(-c4cccc(NC(=O)C(C)CN(C)C)c4)c3)[nH]c12` (stereo not drawn), the inhibition turned out to be 1.51% in experiment [1], 1.39% in experiment [2] and 2.3% in experiment [3].

Turning to `N#Cc1ccc2c(c1)CCN(CCC1CCC(NC(=O)c3ccc(-c4ccccc4)s3)CC1)CC2` (stereo not drawn), the inhibition in experiment [1] was 4.75%; in experiment [2], 3.75%; in experiment [3] it was 2.43%.

Turning to `COc1cc(C(=O)Nc2ccc(-c3nc4ccccc4[nH]3)cc2)cc(OC)c1OC`, the values for the inhibition in experiment [1], in experiment [2] and in experiment [3] were 2.49%, 2.26% and 3.39%, respectively.

`CC1(C)CNCc2cc(NC(=O)/C=C/c3ccc(Cl)cc3)ccc21`: the inhibition in experiment [1] was 0.41%; in experiment [2] it was -2.52%; in experiment [3], 2.38%.

Consider `CC1CN(c2ccc(C(=O)NCC3CC3)cc2NC(=O)OCc2ccccc2)CC(C)O1` (stereo not drawn), for which the figures for the inhibition in experiment [1], in experiment [2] and in experiment [3] were 0.19%, 0.86% and -0.78%, respectively.

On to `Cc1cc(N[C@@H](CC(C)C)C(=O)NCc2cccc(F)c2)nc(NCCc2ccc(F)cc2)n1`, for which the figures for the inhibition in experiment [1], in experiment [2] and in experiment [3] were 4.5%, 7.16% and 4.36%, respectively.

`c1cc(Nc2nc(-c3ccc(-c4csc(Nc5ccncc5)n4)cc3)cs2)ccn1`: the inhibition was -1.93% in experiment [1], -1.56% in experiment [2] and -1.05% in experiment [3].

Turning to `N#Cc1ccc(CN2CCC(Oc3ccc(NC(=O)c4cccs4)cc3Cl)C2)cc1` (stereo not drawn), the results for the inhibition in experiment [1], in experiment [2] and in experiment [3] were -0.24%, 3.89% and -0.2%, respectively.

Turning to `CC(Cc1ccc(OCCN2CCN(c3ccc(Cl)cc3)CC2)cc1)NCC(O)c1cccc(C(F)(F)F)c1` (stereo not drawn), the inhibition in experiment [1] was -2.36%; in experiment [2], -1.57%; in experiment [3], 0.07%.

On to `Cc1cccc2nc(-c3ccc(-c4cccc(CNC5CCN(C)CC5)c4)s3)[nH]c12`, for which the inhibition is -2.43% in experiment [1], 2.74% in experiment [2] and -0.61% in experiment [3].

`Cc1cc(OCC2CCCO2)c2cc(NC(=O)C(=O)Nc3ccc4nc(C)cc(OCC5CCCO5)c4c3)ccc2n1` (stereo not drawn): the results for the inhibition in experiment [1], in experiment [2] and in experiment [3] were 3.87%, 3.62% and 3.37%, respectively.

For the molecule `COc1cccc(CN2Cc3ccccc3OC3(CCN(Cc4c[nH]c5cnccc45)CC3)C2)c1`, the results for the inhibition in experiment [1], in experiment [2] and in experiment [3] were -0.87%, -0.52% and 0.59%, respectively.

For `COc1cccc(-c2csc(C(=O)NC3CCCCN(Cc4ccc(C(C)(C)C)cc4)C3)c2)c1` (stereo not drawn), the inhibition in experiment [1] came out at 4.84%; in experiment [2] it was 7.61%; in experiment [3], 5.14%.

Regarding `CC(C)CCN1CCCN(Cc2cccc(NC(=O)c3ccc(Cl)c(Cl)c3)c2)CC1`, the figures for the inhibition in experiment [1], in experiment [2] and in experiment [3] were -1.69%, -1.38% and -3.74%, respectively.

With `CCCC(=O)NC(c1ccc(C)cc1)c1ccc2cccnc2c1O` (stereo not drawn), the inhibition was 3.47% in experiment [1], 4.55% in experiment [2] and -1.36% in experiment [3].

In the case of `Cc1ccnc(NC(c2cccc(OCc3ccccc3)c2)c2ccc3cccnc3c2O)c1` (stereo not drawn), the inhibition in experiment [1] is 0.07%; in experiment [2] it was 1.21%; in experiment [3] it was -1.47%.

In the case of `CC(C)[C@H](NC(=O)c1c(CN2CCC(N3CCCCC3)CC2)c(-c2ccccc2)nc2cc(O)ccc12)c1ccccc1`, the inhibition in experiment [1] was 2.26%; in experiment [2], 1.22%; in experiment [3] it was 0.91%.

For `O=C(Nc1cccc(-c2nc3ccccc3s2)c1)c1ccccc1[N+](=O)[O-]`, the inhibition in experiment [1] is 0.94%; in experiment [2], -0.02%; in experiment [3], -0.15%.

Turning to `O=C(Nc1cccnc1)c1cn(-c2ccccc2)nc1-c1cccs1`, the inhibition in experiment [1] is 3.18%; in experiment [2], 1.81%; in experiment [3] it was -1.31%.

Turning to `COc1ccc(N2CCN(CCCCNC(=O)c3ccc(NC(=O)c4cc(Cl)cc(Cl)c4)cc3)CC2)c(OC)c1`, the values for the inhibition in experiment [1], in experiment [2] and in experiment [3] were 2.07%, 3.87% and 3.2%, respectively.

As to `COc1cccc2c(Nc3ccccc3C)nc(Nc3ccccc3C)nc12`, the results for the inhibition in experiment [1], in experiment [2] and in experiment [3] were 19.6%, 16.8% and 4.14%, respectively.

On to `Cc1cc(=O)c(-c2ccc(Oc3cccc(C(F)(F)F)c3)cc2)c(C)[nH]1`, for which the inhibition was 0.14% and -4.84% in experiment [1]; 2% and 2.11% in experiment [2]; 1.32% and -2.73% in experiment [3].

Turning to `CC(=O)Nc1ccc(C(=O)Nc2ccc(-c3cccc(-c4nc5ccccc5[nH]4)c3)cc2)cn1`, the inhibition was 0.89% in experiment [1], 0.79% in experiment [2] and -0.56% in experiment [3].

Consider `OCC1CCN(Cc2ccc(-c3ccc(-c4nc5cc(C(F)(F)F)ccc5[nH]4)cc3)cc2)CC1`, for which the inhibition in experiment [1] is 5.9%; in experiment [2], 8.94%; in experiment [3], 3.07%.

As to `O=C(Nc1ccc(Cl)c(Cl)c1)Nc1cc(C(F)(F)F)ccc1Cl`, the inhibition in experiment [1] is -0.56%; in experiment [2] it was 1.37%; in experiment [3] it was 1.28%.

For the molecule `CC(C)C(C(=O)n1ncc2c3c(N)nc(N)nc3ccc21)C(C)C`, the inhibition in experiment [1] is 87.4%; in experiment [2] it was 86.9%; in experiment [3], 78.4%.

As to `N=C(N)NC(=O)Nc1cc(Cl)c(Cl)c(C(F)(F)F)c1`, the inhibition worked out at 2.87% in experiment [1], 3.46% in experiment [2] and 1.58% in experiment [3].

`COc1ccc2nccc(NC(=O)C3CCC(NCc4cnc(SC)c([N+](=O)[O-])c4)CC3)c2n1` (stereo not drawn): the inhibition in experiment [1] came to 10.5%; in experiment [2], 10.3%; in experiment [3], 20.7%.

Take `CCN(CC)CCN(Cc1ccc(-c2ccc(Br)cc2)cc1)C(=O)Cn1c(CCc2cccc(F)c2F)nc(=O)c2ccccc21`: the inhibition is 2.2% in experiment [1], 3.29% in experiment [2] and 6.05% in experiment [3].

Turning to `CC(C)CCN1C(=O)C(NC(=O)Oc2ccccc2)C(=O)N(CC23CC4CC(CC(C4)C2)C3)c2ccccc21` (stereo not drawn), the inhibition in experiment [1] is -1.21%; in experiment [2], -2.53%; in experiment [3] it was -2.02%.

Regarding `NC(=S)Cc1ccc2c(c1)OCO2`, the inhibition in experiment [1] is -0.08%; in experiment [2] it was -0.33%; in experiment [3] it was -0.59%.

With `CCc1ccc(CN2CCC(NC(=O)c3cc(-c4ccc(N(C)C)cc4)cs3)C2)cc1` (stereo not drawn), the inhibition in experiment [1] worked out at 1.27%; in experiment [2] it was 4.08%; in experiment [3], 6.01%.
